We go through 75 compounds from PubChem BioAssay AID720532 (National Center for Advancing Translational Sciences (NCATS), 2013).

Values joined by “and” are separate entries in the source; they are usually repeats but may differ in a detail not shown here. Identical values can stand only once. Among all 18,000 compounds or so, about 1,200 (6.7%) were called active. Entries that show only a call come without a potency. Inconclusive results (about 16%) are left out. This is one part of a sample in which actives are shown more often than they occur. Calls follow the shape of the full dose curve; tested in HEK293 cells. Where a structure was tested more than once in an assay, its records may differ in their call. Bridge positions count the residues as written; N and C are the ends. Peptide text beside a SMILES is read from it.
Potency is read from the fitted curve at half-maximal effect.

The nature of the assay: qHTS for Inhibitors of binding or entry into cells for Marburg Virus. The conditions noted are these: Marburg virus pseudotype entry/binding inhibition, cell-based; series mostly up to 49.2 µM. Background: Quantitative high-throughput screening tests each substance at several concentrations.
On to `CN1C(=O)CN2CCc3ccccc3C2c2cc(Cl)ccc21` (stereo not given), for which the activity change, negative = inhibition entry was “inactive”.
On the same count and under the same terms, with `C=C/C1=C/Cc2ccccc2[C@H](C[N+](=O)[O-])C(C(=O)OC)(C(=O)OC)C1` the entry was “inactive”; with `CC(C)[C@H]1COCCS(=O)(=O)N1Cc1ccccc1-c1cccc2c1sc1ccccc12`, “inactive”; with `Cc1ccc(-c2ccc(C(=O)N3CCc4nnc(CNC(=O)c5ccccc5)n4CC3)cc2)cc1`, “inactive”.
Same read-out and setting: in the case of `Clc1ccc(C(Cn2ccnc2)OCc2ccsc2Cl)c(Cl)c1` (stereo not given) it was “inactive”.
Same read-out and setting: with `CCCC[C@]12Cc3cc(C#N)ccc3[C@H](O1)c1c(cc(-c3ccccc3)oc1=O)O2` the figure was 9.58% [at 8.59 µM] (inactive); with `C#C[C@]1(O)CC[C@H]2[C@@H]3CCC4=C/C(=N/O)CC[C@@H]4[C@H]3CC[C@@]21CC`, “inactive”.
Take `COCCN1C(=O)N[C@@H](c2ccccc2)C(C(=O)OC)=C1C`: the activity change, negative = inhibition entry is “inactive”.
Same read-out and setting: in the case of `Brc1ccc(C2=NCCC(c3ccccc3)O2)cc1` (stereo not given) it was “inactive”; in that of `CC1C(=O)N(Cc2cn(Cc3ccco3)nn2)CCS(=O)(=O)N1Cc1ccc(-c2cccc(CO)c2)cc1` (stereo not given), “inactive”.
On the same count and under the same terms, with `CCCCOCC1CN(CCCC)S(=O)(=O)c2c(Oc3ccc(F)cc3)cccc2O1` (stereo not given) the entry was “inactive”.
In the case of `O=c1c(CN2CCOc3ccc(CN4CCC(Oc5cccnc5)CC4)cc3C2)coc2ccccc12`, the Potency is 11.2 µM (active).
Same read-out and setting: with `C[C@@H]1C[C@H]2CC[C@H](O2)[C@H](C)C(=O)O[C@@H](C)C[C@@H]2CC[C@@H](O2)[C@@H](C)C(=O)O[C@H](C)C[C@H]2CC[C@H](O2)[C@H](C)C(=O)O[C@@H](C)C[C@@H]2CC[C@@H](O2)[C@@H](C)C(=O)O1` the figure was 0.631 µM (active).
Turning to `CCCN(C/C=C\I)[C@@H]1CCc2cccc(O)c2C1`, the Potency is 25.1 µM (active).
On the same count and under the same terms, in the case of `COC1CC(OC2CC[C@@]3(C=O)C4CC[C@]5(C)C(C6=CC(=O)OC6)CC[C@@]5(O)C4CC[C@]3(O)C2)OC(C)C1O` (stereo not given in full) it was 0.251 µM (active).
For the compound `CCCCN1CC(COCc2ccccc2)OCCS1(=O)=O` (stereo not given), the activity change, negative = inhibition result was “inactive”.
For the compound `CC(C)[C@@H](CC(=O)N[C@@H]1CCNC[C@H]1C(=O)N[C@H](CC(=O)N[C@@H](CCC(=O)O)CC(=O)O)Cc1ccccc1)NC(=O)C[C@H](CO)NC(=O)[C@@H]1CNCC[C@H]1N`, the activity change, negative = inhibition entry is “inactive”.
Still for that read-out and setting: in the case of `CO/N=C(/C(=O)N[C@@H]1C(=O)N2C(C(=O)O)=C(Cn3nnc(C)n3)CS[C@H]12)c1csc(N)n1` it was “inactive”; in that of `C=C[C@](C)(O)CCC1C(=C)CCC2[C@@](C)(CO)CCC[C@@]12C` (stereo not given in full), “inactive”; in that of `CCN1C(=S)NC(c2cccc(C(F)(F)F)c2)C(C(=O)OC)=C1C` (stereo not given), 95.8% [at 8.59 µM] (inactive).
On the same count and under the same terms, with `COc1ccc2[nH]cc(CCNc3nc(-c4cccc(NS(C)(=O)=O)c4)nc4ccccc34)c2c1` the entry was “inactive”.
The same measure, in the same setting: with `COCCN1C(=O)N[C@@H](CCc2ccccc2)[C@H](C(C)=O)[C@H]1C` the figure was -2.21% [at 8.59 µM] (inactive).
As to `CC1=C(/C=C/C(C)=C/C=C/C(C)=C/C=C/C=C(C)/C=C/C=C(C)/C=C/C(=O)[C@]2(C)C[C@@H](O)CC2(C)C)C(C)(C)C[C@H](O)C1`, the activity change, negative = inhibition result was “inactive”.
On the same count and under the same terms, with `C[C@@H]1C(c2ccc(F)cc2)=NN(c2ccc(Br)cc2)[C@H]1C(=O)N1CCOC1=O` the entry was “inactive”.
For the compound `CCOC(=O)C1=C(C(=O)OCC)C(C(=O)OCC)N(S(=O)(=O)C(F)(F)F)c2ccccc21` (stereo not given), the activity change, negative = inhibition result was “inactive”.
The same measure, in the same setting: in the case of `CCCCC/C=C\C/C=C\C/C=C\CCCCC(=O)NCC(=O)O` it was “inactive”; in that of `COC(=O)CC1c2ccccc2C(Cc2ccc(OC)cc2)=C(C)N1C(=O)OC` (stereo not given), 0.314% [at 8.59 µM] (inactive) and -19% [at 8.59 µM] (inactive); in that of `C=C(C)C(=O)c1ccc(F)cc1`, “inactive”.
On the same count and under the same terms, in the case of `CC/C=C\C/C=C\C/C=C\C/C=C\C/C=C\C/C=C\CCC(=O)NC(C)C(=O)O` (stereo not given) it was “inactive”.
In the case of `COc1cccc([C@@H]2Oc3ccc(Br)cc3C(=O)[C@H]2OC(=O)NCCc2ccc(OC)c(OC)c2)c1`, the activity change, negative = inhibition entry was “inactive”.
The same measure, in the same setting: with `Cc1cc(N(C)C)nc(Cl)n1` the entry was “inactive”.
Regarding `CC1(OC(=O)c2ccc(Cl)nc2)C(=O)Cc2cc(-c3ccsc3)ncc2C1=O` (stereo not given), the activity change, negative = inhibition was -19.4% [at 8.59 µM] (inactive).
Same read-out and setting: with `CCCCC/C=C\C[C@H](O)/C=C/C=C/C=C/[C@@H](O)CCCC(=O)O` the entry was “inactive”.
On the same count and under the same terms, in the case of `CC1(C)O[C@@H](C(O)(c2ccccc2)c2ccccc2)[C@H](C(O)(c2ccccc2)c2ccccc2)O1` it was -19% [at 8.59 µM] (inactive); in that of `C=CCCN(Cc1ccccc1)S(=O)(=O)c1ccccc1Br`, “inactive”.
`COCCN1C(=S)NC(c2cccc(F)c2)C(C(=O)OC)=C1C` (stereo not given): the activity change, negative = inhibition is 20.9% [at 8.59 µM] (inactive).
As for `COCCNc1ncnc2ccc(-c3ccccc3CN(C)C)cc12`, the activity change, negative = inhibition entry is “inactive”.
In the case of `COC(=O)C(C(=O)OC)C1c2ccccc2C=C(C2CC2)N1C(=O)OC` (stereo not given), the activity change, negative = inhibition entry is “inactive”.
On the same count and under the same terms, with `CCN1C(=NCc2cc(OC)c(OC)c(OC)c2)NC(c2cccc(C(F)(F)F)c2)C(C(=O)OC)=C1C` (stereo not given) the figure was 12.8% [at 8.59 µM] (inactive); with `O=C(Nc1cc(C(=O)Nc2ccc(S(=O)(=O)O)cc2)cc(C(=O)Nc2ccc(S(=O)(=O)O)cc2)c1)Nc1cc(C(=O)Nc2ccc(S(=O)(=O)O)cc2)cc(C(=O)Nc2ccc(S(=O)(=O)O)cc2)c1`, “inactive”.
On the same count and under the same terms, with `O=S1(=O)CCSCCN1Cc1ccccc1F` the entry was “inactive”.
The same measure, in the same setting: with `CC[C@H]1C[C@H](C=CCC(C(=O)OC)C(=O)OC)OP(=O)(OC)O1` (stereo not given in full) the entry was “inactive”; with `Cc1ccc(-c2ccc(CN3C(C(C)C)C(=O)N(Cc4cn(CCC5OCCCO5)nn4)CCS3(=O)=O)cc2)cc1` (stereo not given), “inactive”; with `CCOC(=O)CN1C(=O)NC(CCc2ccccc2)C(C(C)=O)=C1C` (stereo not given), 3.64% [at 8.59 µM] (inactive).
Take `CCCC(C(=O)OCCN(CC)CC)(c1ccccc1)c1ccccc1`: the Potency was 15.8 µM (active).
For `CC1(OC(=O)C2CCCC2)C(=O)C=C2C=C(c3ccc(C#N)cc3)OC=C2C1=O` (stereo not given), the activity change, negative = inhibition result is “inactive”.
Turning to `Nc1ccc2c3c(cccc13)C(=O)NC2=O`, the activity change, negative = inhibition result was “inactive”.
In the case of `COC(=O)Nc1nc2ccc(Sc3ccccc3)cc2[nH]1`, the activity change, negative = inhibition result is “inactive”.
On to `c1ccc(CCCCN2CCC(c3ccccc3)CC2)cc1`, for which the Potency was 14.1 µM (active).
Consider `C[C@H](CCC(=O)NCC(=O)O)[C@H]1CC[C@H]2[C@H]3[C@@H](C[C@@H](O)[C@]12C)[C@]1(C)CC[C@H](O)C[C@@H]1C[C@@H]3O`, for which the activity change, negative = inhibition entry was “inactive”.
Regarding `CC(=O)OC[C@H]1O[C@@H](O[C@H]2[C@H](O)[C@@H](OC(=O)c3ccccc3C(=O)O)[C@H](O)O[C@@H]2COC(C)=O)[C@H](O)[C@@H](OC(=O)c2ccccc2C(=O)O)[C@@H]1O`, the Potency is 3.55 µM (active).
As for `CC(C)c1cc(C(=O)N2CCOc3ccc(CN4CCC(Oc5cccnc5)CC4)cc3C2)n[nH]1`, the activity change, negative = inhibition entry is “inactive”.
Same read-out and setting: with `CCCCCC(=O)N1C[C@@H](O)[C@H](n2cc(C3CC3)nn2)C[C@H]1c1ccc(OC)cc1` the entry was “inactive”.
The same measure, in the same setting: with `NNc1nnc(NN)c2ccccc12` the entry was “inactive”; with `COc1ccc(Nc2ncnc3ccc(OC)cc23)cc1`, “inactive”.
Consider `CCCCCCCC[C@@H](O)/C=C/C=C/C=C\[C@@H](O)CCCC(=O)O`, for which the activity change, negative = inhibition entry is “inactive”.
As for `C[C@H]1C/C=C/[C@@H]2[C@@H]3O[C@]3(C)[C@@H](C)[C@H]3[C@H](Cc4ccccc4)NC(=O)[C@]32OC(=O)O/C=C/[C@](C)(O)C1=O`, the Potency was 0.251 µM (active).
For H-EHIPA-OH, the activity change, negative = inhibition entry is “inactive”.
With `O=C(OCCN1CCOCC1)C1(c2ccccc2)CCCCC1`, the Potency entry was “inactive and 31.6 µM (active)”.
For the compound `O=C(C1CCCCC1)N1C[C@@H](n2cc(C3CC3)nn2)[C@@H](O)C[C@@H]1c1ccccc1`, the activity change, negative = inhibition result was “inactive”.
Same read-out and setting: with `O=S1(=O)CC(O)c2cc(Br)ccc2N1Cc1cccc(F)c1` (stereo not given) the entry was “inactive”; with `CCOC(=O)[C@@]12C3[C@@H](CCN3C(=O)N[C@@H]1c1ccccc1)[C@@H]2C` (stereo not given in full), -11.3% [at 8.59 µM] (inactive); with `C=C(C)C1CC=C(C)C(O)C1` (stereo not given), “inactive”.
Regarding `COC(=O)CC=C[C@@H](C)[C@H](NC(=O)OCC(Cl)(Cl)Cl)c1ccccc1`, the activity change, negative = inhibition was 0.224% [at 8.59 µM] (inactive).
On the same count and under the same terms, with `CCOC(=O)C1C/C(=C\C(C)=O)c2cccc(C(F)(F)F)c2O1` (stereo not given) the entry was “inactive”.
As to `CC(C)CNc1cccc2c1S(=O)(=O)N[C@H](CC(C)C)CO2`, the activity change, negative = inhibition entry is “inactive”.
On to `C=CCOC(=O)NC(c1ccc(F)c(F)c1)C(C(=O)COC)C(=O)OC` (stereo not given), for which the activity change, negative = inhibition result was “inactive”.
Still for that read-out and setting: in the case of `COc1ccc(-c2nc3c(c4c2C[C@H](c2ccccc2)OC4)CN(C(=O)C2CC2)CC3)c(C)c1` it was -29.5% [at 8.59 µM] (inactive) and -8.72% [at 8.59 µM] (inactive); in that of `C[C@@H](O)[C@@H]1NC(=O)[C@H](CCCCN)NC(=O)[C@H](Cc2c[nH]c3ccccc23)NC(=O)[C@H](Cc2ccccc2)NC(=O)[C@H](Cc2ccccc2)NC(=O)[C@H](CC(N)=O)NC(=O)[C@H](CCCCN)NC(=O)[C@@H](NC(=O)[C@@H]2CCCN2)CSSC[C@@H](C(=O)N[C@@H](CCCCN)C(=O)O)NC(=O)[C@H](CO)NC(=O)[C@H](CO)NC(=O)[C@H](Cc2ccccc2)NC1=O` (H-PCKNFFWKTFSSCK-OH; disulfide 2-13), “inactive”.
For `C1CC[C@H]([C@@]23C[C@H](C[C@H]4CCCN[C@H]42)[C@@H]2CCCCN2C3)NC1`, the Potency is 12.6 µM (active).
As to `COCOc1cc(OC)ccc1C(=O)/C=C/c1ccc([N+](=O)[O-])cc1`, the activity change, negative = inhibition result is “inactive”.
Still for that read-out and setting: with `C[C@@H]1C(c2ccccc2)=Cc2[nH]c(=O)[nH]c2C[C@@H]1C(=O)N1CCCC1` the figure was 7.81% [at 8.59 µM] (inactive); with `CCCCC/C=C\C/C=C\CCCCCCCCCC(N)=O`, “inactive”.
On to `COc1cc(Nc2nccc(-c3cnn4ncccc34)n2)cc(OC)c1`, for which the Potency was 3.53 µM (active).
On to `CC(Nc1oc(-c2ccccc2)nc1-c1ccccc1)c1ccccc1` (stereo not given), for which the activity change, negative = inhibition entry is “inactive”.
